Data on 5 molecules can be found in PubChem BioAssay (NCI).

Among the test systems are NCI-H23 lung; NCI-H226 lung; NCI-H322M lung; HOP-62 NSCLC; NCI-H460 lung; HOP-92 NSCLC; NCI-H522 lung; A549/ATCC NSCLC; 786-0 renal; COLO 205 colon; DU-145 prostate; K-562 leukemia; MALME-3M melanoma; MDA-MB-231 breast; RXF 393 renal; SF-268 CNS; SF-295 CNS; SF-539 CNS; UACC-257 melanoma; M14 melanoma.
What all share (test): NCI-60 one-dose screen, 48 h (100 = growth as untreated, 0 = no growth, -100 = all killed)
Common to all, as to conditions: 10 µM unless noted

Values joined by “and” are separate entries in the source; they are usually repeats but may differ in a detail not shown here. Identical values can stand only once. About 83,000 compounds went through this panel and 20% of them were active in at least one assay; those are over-represented in the sample as a whole.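 In brief: 96-well plates, 48 h treatment, single concentration, percent growth endpoint.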 Unmarked numbers belong to inactive results. Active and inactive are the calls of the source. The calls were made as follows: active = growth percent below 10; inactive = the rest.

For `Cc1ccc(NC(=O)c2ccc(CN3CCN(C)CC3)cc2)cc1Nc1nccc(-c2cccnc2)n1`, the growth in the test on NCI-H23 lung was 82.9% and 76.2%; with NCI-H226 lung it was 89.4% and 78.2%; in the test on NCI-H322M lung it was 104%; with HOP-62 NSCLC, 84.9%; in the test on NCI-H460 lung it was 96.8% and 83.9%; in the test with HOP-92 NSCLC, 56.3% and 66.4%. For the same molecule, the growth is 51.2% in the test with NCI-H522 lung; 96.2% and 62.2% in the test with A549/ATCC NSCLC; 95% and 88.6% with 786-0 renal; 101% and 78.3% with COLO 205 colon; 85.6% and 88.2% in the test on DU-145 prostate; 2.02% (active) with K-562 leukemia. Moreover, the growth is 114% and 79.6% with MALME-3M melanoma; 88.8% and 81.3% with MDA-MB-231 breast; 94.3% and 69.3% in the test with RXF 393 renal; 104% and 74.5% with SF-268 CNS; 84.9% and 66.4% with SF-295 CNS; 75.5% and 38.2% with SF-539 CNS. The growth in the test with UACC-257 melanoma is 97.2% and 29.6%; with M14 melanoma, 113% and 82.7%.

In the case of `Cc1cc(N2CCN(CC(=O)Nc3ccc4c(ccn4Cc4ccccc4)c3)CC2)nc(N2CCCCCC2)n1`, the growth was 53.2% in the test on NCI-H23 lung; 57.4% in the test with NCI-H226 lung; 77.9% in the test with NCI-H322M lung; 59.8% in the test on HOP-62 NSCLC; 40% in the test with NCI-H460 lung; 0.991% (active) in the test with HOP-92 NSCLC. Also, the growth in the test on NCI-H522 lung is 62.4%; with A549/ATCC NSCLC it was 46.3%; in the test with 786-0 renal, 79.4%; with COLO 205 colon, 30.6%; in the test with DU-145 prostate it was 71.5%; in the test with K-562 leukemia it was 14.8%. Besides, the growth in the test on MALME-3M melanoma is 18.2%; with MDA-MB-231 breast, 28.2%; in the test on RXF 393 renal, 28.7%; in the test with SF-268 CNS, 72.9%; in the test with SF-295 CNS it was 44.4%; with SF-539 CNS it was 69.4%. Further, the growth is 42.8% in the test with UACC-257 melanoma and -7.84% (active) in the test with M14 melanoma.

As for `CN1CCN(c2ccc(Nc3ncc(C(N)=O)c(NCCCNC(=O)C4CCC4)n3)cc2)CC1`, the growth is 70.4% in the test on NCI-H23 lung; 62.1% in the test on NCI-H226 lung; 75.8% in the test with NCI-H322M lung; 34% in the test with HOP-62 NSCLC; 78.9% with NCI-H460 lung; 113% in the test on HOP-92 NSCLC. The growth in the test with NCI-H522 lung was 77.3%; in the test on A549/ATCC NSCLC, 78.2%; with 786-0 renal it was 90.2%; in the test with COLO 205 colon it was -5.21% (active); with DU-145 prostate, 67.6%; in the test on K-562 leukemia it was 41.7%. The growth with MALME-3M melanoma is 76.6%; in the test with MDA-MB-231 breast, 11.6%; with RXF 393 renal, 20.4%; in the test with SF-268 CNS it was 80.6%; with SF-295 CNS it was 81.3%; in the test with SF-539 CNS it was 11.1%. Moreover, the growth is 119% with UACC-257 melanoma and 80% with M14 melanoma.

Turning to `CCOC(=O)N(O)c1ccc(/C=C/c2ccccc2)cc1`, the growth with NCI-H23 lung was 75.9% and 51.3%; in the test with NCI-H226 lung, -39.4% (active); in the test on NCI-H322M lung, 79.6% and 76.4%; in the test on HOP-62 NSCLC it was 66.5%; in the test on NCI-H460 lung, 23.5% and 22%; in the test with HOP-92 NSCLC it was 67.4%. Moreover, the growth in the test with NCI-H522 lung is 67.5% and 48.4%; in the test with A549/ATCC NSCLC it was 44% and 77.1%; in the test with 786-0 renal it was 70.3% and 73.7%; with COLO 205 colon, 88.5% and 84.7%; with DU-145 prostate, 65.7% and 61.4%; in the test with K-562 leukemia it was 39.9% and 40.3%. Besides, the growth is 96.6% and 117% in the test with MALME-3M melanoma; 67.3% and 54% in the test with MDA-MB-231 breast; 76.8% and 69.1% in the test on RXF 393 renal; 86.3% and 81.3% in the test with SF-268 CNS; 41.7% and 11.4% in the test with SF-295 CNS; 96.5% and 85.1% with SF-539 CNS. Moreover, the growth is -40.5% (active) and -36.8% (active) with UACC-257 melanoma; 66.7% and 58.8% in the test on M14 melanoma.

`Cc1ccc2[nH]c(=S)[nH]c(=O)c2c1`: the growth is 100% with NCI-H23 lung; 102% in the test on NCI-H226 lung; 102% in the test on NCI-H322M lung; 99.4% in the test on HOP-62 NSCLC; 106% in the test with NCI-H460 lung; 93.4% in the test on HOP-92 NSCLC. Besides, the growth is 94.7% in the test with NCI-H522 lung; 98.9% in the test on A549/ATCC NSCLC; 94.9% in the test with 786-0 renal; 117% in the test with COLO 205 colon; 109% with DU-145 prostate; 97.1% with K-562 leukemia. The growth was 102% in the test with MALME-3M melanoma; 109% in the test with MDA-MB-231 breast; 104% with RXF 393 renal; 100% with SF-268 CNS; 104% in the test on SF-295 CNS; 99.7% in the test on SF-539 CNS. Further, the growth with UACC-257 melanoma and in the test with M14 melanoma was 101% throughout.
